# IDE exosite FP = displaces the probe from the exo-site of human IDE; hit rate 6.3% among 17,000; AID 1259349; z-score at 20 µM; P14735; purified IDE, FL-6b probe fluorescence polarization; active compounds read low;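 active = z-score of -3 or lower, meaning strong loss of probe binding signal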;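 also: His-tagged human IDE residues 42-1019 made in E. coli with 30 nM FL-6b probe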
# Target sequence (P14735 42-1019 limits assumed): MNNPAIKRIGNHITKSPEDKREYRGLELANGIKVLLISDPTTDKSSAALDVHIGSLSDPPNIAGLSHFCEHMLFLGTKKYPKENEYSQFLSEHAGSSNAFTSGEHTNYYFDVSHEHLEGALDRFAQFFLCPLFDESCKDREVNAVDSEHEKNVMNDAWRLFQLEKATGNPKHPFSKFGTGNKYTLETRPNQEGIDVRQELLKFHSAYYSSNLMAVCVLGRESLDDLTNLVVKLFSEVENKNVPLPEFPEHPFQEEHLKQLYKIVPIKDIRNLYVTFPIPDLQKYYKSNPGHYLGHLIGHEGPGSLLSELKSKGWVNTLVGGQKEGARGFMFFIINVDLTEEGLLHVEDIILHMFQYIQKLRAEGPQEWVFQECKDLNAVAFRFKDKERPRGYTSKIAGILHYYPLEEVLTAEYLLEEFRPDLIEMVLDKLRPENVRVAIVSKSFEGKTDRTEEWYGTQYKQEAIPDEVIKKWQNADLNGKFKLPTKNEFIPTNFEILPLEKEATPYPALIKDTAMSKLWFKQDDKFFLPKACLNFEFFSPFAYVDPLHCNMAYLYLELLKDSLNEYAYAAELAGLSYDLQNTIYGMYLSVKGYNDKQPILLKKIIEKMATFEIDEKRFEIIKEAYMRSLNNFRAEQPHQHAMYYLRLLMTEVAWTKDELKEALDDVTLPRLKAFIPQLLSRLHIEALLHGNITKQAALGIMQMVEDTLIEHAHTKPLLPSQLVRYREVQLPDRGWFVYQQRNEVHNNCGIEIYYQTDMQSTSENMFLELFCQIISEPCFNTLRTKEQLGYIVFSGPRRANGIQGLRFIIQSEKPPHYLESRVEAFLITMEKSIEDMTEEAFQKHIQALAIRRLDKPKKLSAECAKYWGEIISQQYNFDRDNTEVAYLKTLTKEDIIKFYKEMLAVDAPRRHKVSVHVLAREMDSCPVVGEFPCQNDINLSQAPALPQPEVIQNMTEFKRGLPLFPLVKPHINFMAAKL
# The depositor's hits bear a star; ! = not confirmed by another sample. The entries come from a sample that favours hits as a whole.
SMILES,IDE exosite FP
O=C(Nc1ccccc1F)N1CC(=O)N2[C@@H](CO)[C@@H](c3ccc(C#CC4CC4)cc3)[C@@H]2C1,0.65
CCN(C[C@@H]1[C@@H](c2ccccc2)[C@H](CO)N1Cc1cccnc1)C(C)=O,0.84
COc1ccccc1-c1ccc([C@@H]2[C@@H](C#N)N(C(=O)C3CC3)[C@H]2CO)cc1,-11*
CCCNC(=O)Nc1ccc2c(c1)OC[C@@H](C)N(C(=O)C1CCOCC1)C[C@@H](C)[C@@H](OC)CN(C)C2=O,0.59
CCC(=O)N1CCCCN2[C@@H](CO)[C@@H](c3ccc(C#Cc4ccccc4)cc3)[C@@H]2C1,-7.7*
CCC(=O)N1[C@@H]2c3cccc(=O)n3C[C@H]1[C@H](CO)[C@H]2C(=O)NC1Cc2ccccc2C1,-0.28
OC[C@@H]1[C@H](c2ccc(-c3ccccc3)cc2)[C@H]2CN(CCC(F)(F)F)CCCCN12,2.4
C/C=C/c1ccc([C@H]2[C@@H](CO)N(S(C)(=O)=O)[C@H]2CN(CC)C(C)=O)cc1,-0.59
COc1cccc(C#Cc2ccc([C@H]3[C@@H](CO)N4C(=O)CN(C(=O)c5ccccc5)C[C@H]34)cc2)c1,-3.8*
O=C(c1cnccn1)N1CC(=O)N2[C@H](CO)[C@H](c3ccc(C#CCc4ccccc4)cc3)[C@@H]2C1,-0.92
COCC(=O)N1CC2(C1)CN(Cc1ccccc1F)[C@H](CO)c1[nH]c3cc(OC)ccc3c12,-2.2
Cc1cccc(-c2ccc([C@H]3[C@H](CO)N4CCCCN(S(=O)(=O)c5ccccc5C)C[C@@H]34)cc2)c1,1.3
Cc1cccc(-c2ccc([C@@H]3[C@@H](CO)N4CCCCN(S(=O)(=O)c5ccccc5C)C[C@H]34)cc2)c1,2.1
COc1cccc(-c2ccc(C3[C@H]4CNC[C@@H]3N4C(=O)Nc3cc(F)ccc3F)cc2)c1 (stereo partly drawn),3.7
COc1ccc2c3c(n(C)c2c1)[C@@H](CO)N(S(C)(=O)=O)CC31CCN(C(=O)Nc2cccc(F)c2)CC1,-1.3
O=C(Cc1cccnc1)N1CC(=O)N2[C@H](CO)[C@H](c3ccc(-c4cccc(F)c4)cc3)[C@@H]2C1,-0.91
COC(=O)c1ccc(CN2CC(=O)N3[C@H](CO)[C@H](c4ccc(-c5cccnc5)cc4)[C@H]3C2)cc1,-1.1
CC[C@H]1C/C=C\C[C@H](c2ccccc2)NC(=O)CCC(=O)N1,0.99
CO[C@@H]1CC[C@H]2CCOc3ccc(C#N)cc3C(=O)N(C)C[C@H](c3ccccc3)CC(=O)N(C)C[C@H]1O2,0.51
COCC(=O)N1C[C@H](C)[C@@H](OC)CN(C)C(=O)c2ccc(NC(=O)Nc3cccc(F)c3)cc2OC[C@H]1C,0.96
CO[C@H]1CN(C)C(=O)c2cc(NC(=O)Nc3cccc(Cl)c3)ccc2OC[C@@H](C)N(C(=O)Nc2c(C)noc2C)C[C@@H]1C,1.4
CC(=O)N1CCCCN2[C@@H](CO)[C@H](c3ccc(-c4ccccc4)cc3)[C@@H]2C1,-0.87
COc1cccc(NC(=O)N2CC(=O)N3[C@H](CO)[C@@H](c4ccc(C5=CCCC5)cc4)[C@H]3C2)c1,2.9
COc1cccc(C#Cc2ccc([C@@H]3[C@H]4CN(C(=O)c5ccccc5)CC(=O)N4[C@H]3CO)cc2)c1,3.7
COCC(=O)N1CCCCN2[C@H](CO)[C@@H](c3ccc(C#Cc4cccnc4)cc3)[C@@H]2C1,0.082
SMILES,IDE exosite FP
COCC(=O)N1[C@@H](C#N)[C@@H](c2ccc(C#Cc3ccccc3F)cc2)[C@@H]1CO,0.64
COCC(=O)Nc1ccc2c(c1)[C@@H]1C[C@@H](CC(=O)N3CCOCC3)O[C@H](CO)[C@@H]1O2,0.3
COc1ccccc1-c1ccc([C@H]2[C@H]3CN(C(=O)CN4CCOCC4)CCCCN3[C@H]2CO)cc1,-2.6
Cc1cccc(S(=O)(=O)N2CCCCN3[C@H](CO)[C@H](c4ccc(C#CC(C)C)cc4)[C@@H]3C2)c1,3.5
N#C[C@H]1[C@H](c2ccc(C#Cc3ccccc3F)cc2)[C@@H](CO)N1C(=O)C1CC1,3.4
CN1c2ccc(C3=CCCCC3)cc2[C@H]2[C@H](CCN2C(=O)Cc2ccccn2)[C@@H]1CO,-0.13
O=C(c1ccc(F)cc1)N1C[C@@H]2N[C@H](C1)C2c1ccc(-c2cncnc2)cc1 (stereo partly drawn),3.3
N#C[C@@H]1[C@H](c2ccc(C3=CCCCC3)cc2)[C@H](CO)N1C(=O)c1cccc(F)c1,1.4
O=C(Cc1ccccn1)N1CC(=O)N2[C@H](CO)[C@@H](c3ccc(-c4ccc(F)cc4)cc3)[C@H]2C1,3.3
COc1ccccc1-c1ccc([C@H]2[C@@H](C#N)N(C(=O)CN(C)C)[C@H]2CO)cc1,-3.7*
COc1ccc(C#Cc2ccc([C@@H]3[C@H]4CN(Cc5ccncc5)CCCCN4[C@H]3CO)cc2)cc1,4.9
Cc1ccc(-c2ccc([C@@H]3[C@H](CO)N4C(=O)CN(C(=O)CN5CCOCC5)C[C@@H]34)cc2)cc1,-0.58
O=C1CN(S(=O)(=O)Cc2ccccc2)C[C@H]2[C@H](c3ccc(C#Cc4cccc(F)c4)cc3)[C@H](CO)N12,0.85
O=C(C1CCOCC1)N1C[C@@H]2N[C@H](C1)C2c1ccc(/C=C/c2ccccc2)cc1 (stereo partly drawn),-7.6*!
Cc1cccc(-c2ccc([C@@H]3[C@H](CO)N4CCCCN(Cc5cncnc5)C[C@@H]34)cc2)c1,-7.5*
O=C(Cc1ccccc1)N1CC(=O)N2[C@H](CO)[C@@H](c3ccc(C#Cc4ccccc4)cc3)[C@@H]2C1,-0.47
CN1C(=O)c2cc(NC(=O)c3ccc(F)c(F)c3)ccc2OC[C@H]2O[C@@H](CC(=O)Nc3ccc4c(c3)COC4)CC[C@@H]21,0.86
O=C(CC1CC1)N1CC(=O)N2[C@H](CO)[C@@H](c3ccc(C#Cc4ccccc4)cc3)[C@@H]2C1,-7.7*
N#C[C@H]1[C@@H](c2ccc(C#Cc3ccccc3F)cc2)[C@@H](CO)N1C(=O)C1CCCCC1,1.7
O=C(c1cccnc1)N1CCCCN2[C@H](CO)[C@@H](c3ccc(C#Cc4ccccn4)cc3)[C@H]2C1,-4.7*
COc1ccc(NC(=O)N2CCCCN3[C@H](C2)[C@@H](c2ccc(-c4ccccc4F)cc2)[C@@H]3CO)cc1,0.93
C[C@@H]1CCCCO[C@@H](CN(C)S(=O)(=O)c2cn(C)cn2)[C@@H](C)CN([C@H](C)CO)C(=O)c2cc(NC(=O)Nc3cccc4ccccc34)ccc2O1,-1.1
COc1ccccc1-c1ccc([C@H]2[C@@H](CO)N3CCCCN(C(=O)NC4CCCC4)C[C@H]23)cc1,-19*
O=C(NC[C@@H]1N[C@@H](CO)[C@@H]1c1ccccc1)c1ccccc1F,0.95
CO[C@@H](C(=O)N(C)C[C@H]1OCc2ccccc2-c2ccccc2C(=O)N([C@H](C)CO)C[C@@H]1C)c1ccccc1,0.11
SMILES,IDE exosite FP
O=C1CN(S(=O)(=O)c2ccccc2)C[C@H]2[C@H](c3ccc(C#Cc4ccccc4)cc3)[C@@H](CO)N12,1.3
COc1cccc(C#Cc2ccc([C@@H]3[C@@H](C#N)N(C(=O)C4CCC4)[C@@H]3CO)cc2)c1,4.2
O=C(c1cccnc1)N1CC(=O)N2[C@H](C1)[C@H](c1ccc(/C=C/c3ccccc3)cc1)[C@@H]2CO,-4.5*
OC[C@H]1[C@@H](c2ccc(-c3cccnc3)cc2)[C@@H]2CN(CC3CC3)CCCCN12,-1.3
CC(=O)N1CCCCN2[C@H](CO)[C@H](c3ccc(-c4cccc(C)c4)cc3)[C@H]2C1,-12*
COc1ccc2c3c([nH]c2c1)[C@@H](CO)N(C(=O)C1CCOCC1)CC31CCN(Cc2cccc(F)c2)CC1,-0.84
CCC(=O)N1CC(=O)N2[C@H](C1)[C@@H](c1ccc(C#Cc3cccc(F)c3)cc1)[C@@H]2CO,-1.3
